Our source for the Percent Effect values is ChEMBL document CHEMBL3988442, “University of Dundee, Small-Polar-MMV Screening Library” (2021).

Structures are written as SMILES.

The first experiment deals with T1, Aspartate--tRNA(Asp/Asn) ligase (Mycobacterium tuberculosis (strain ATCC 25618 / H37Rv)) (UniProt P9WFW3).
T1 sequence (whole entry): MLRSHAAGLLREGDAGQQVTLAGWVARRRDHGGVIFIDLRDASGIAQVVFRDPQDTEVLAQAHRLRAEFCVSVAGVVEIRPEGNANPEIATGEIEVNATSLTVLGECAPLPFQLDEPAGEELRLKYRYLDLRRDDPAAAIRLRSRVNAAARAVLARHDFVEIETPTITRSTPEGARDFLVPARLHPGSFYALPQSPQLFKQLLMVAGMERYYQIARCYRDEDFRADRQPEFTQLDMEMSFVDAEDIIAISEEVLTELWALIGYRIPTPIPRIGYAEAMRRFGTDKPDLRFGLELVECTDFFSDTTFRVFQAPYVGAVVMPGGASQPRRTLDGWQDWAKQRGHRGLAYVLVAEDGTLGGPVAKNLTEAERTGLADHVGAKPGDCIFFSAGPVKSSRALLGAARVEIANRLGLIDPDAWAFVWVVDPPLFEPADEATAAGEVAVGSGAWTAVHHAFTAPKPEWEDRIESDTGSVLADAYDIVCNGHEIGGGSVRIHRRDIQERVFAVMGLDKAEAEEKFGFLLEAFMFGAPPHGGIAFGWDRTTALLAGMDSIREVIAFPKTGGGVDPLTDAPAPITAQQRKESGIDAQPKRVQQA
Nature of the experiment: Assay for Asp RNA synthetase-1 from Mycobacterium tuberculosis. The experiment is classed as functional. The arrangement: scale not given: direction of the effect not stated beside the values. The note with it: 30 µM.
Regarding `Cc1ccc(-c2nc(CN3CCC(C(=O)N(C)C)CC3)cs2)o1`, the Percent Effect stood at 4.21%.
Consider `COc1ccc(C(=O)NCC(c2cccn2C)N2CCCC2)c(OC)c1` (stereo not given), for which the Percent Effect was -4.85%.
The same measure, in the same setting: under `CCCn1[nH]cc/c1=N\C(=O)CN1CCc2c(nc(C(C)C)n2C)C1` stands 1.84%.
On the same count and under the same terms, under `CC(=O)NCCc1cc(N2CCN(C(C)=O)CC2)nc(C2CC2)n1` stands -3.2%; under `Cc1ccc(C)c(C(=O)CN2C(=O)c3ccccc3CS2(=O)=O)c1`, 2.42%.
For the compound `CC1(C(=O)N2CCOCC2)CN(Cc2ccccc2F)CCO1` (stereo not given), the Percent Effect was -0.309%.
Still for that read-out and setting: under `O=C(Cc1ccccn1)N1CCc2nc(-c3cnccn3)nc(O)c2C1` stands -2.49%; under `OCCn1nccc1C1CCN(CCCOc2ccc(F)cc2)CC1`, 1.85%; under `CCn1nnc2c1C(COC)CN(Cc1cccs1)C2` (stereo not given), -3.5%.
As to `Cc1noc(C)c1C(=O)NCC(c1ccc(F)cc1)N(C)C` (stereo not given), the Percent Effect stood at 1.51%.
Still for that read-out and setting: under `CC(Cn1cccn1)NC(=O)Nc1ccc(F)cc1` (stereo not given) stands 1.84%; under `Cc1n[nH]cc1CNc1ccc2c(c1)CN(C(=O)OC(C)(C)C)CC2`, 2.29%.
Same read-out and setting: under `COc1ccc(Oc2cncc(C3CCCN3C(C)=O)n2)cc1` (stereo not given) stands 0.194%.
Take `CCOc1ccc(CC(CNC(=O)c2occc2C)C(N)=O)cc1` (stereo not given): the Percent Effect was determined as 2.25%.
For the compound `O=C(Cc1cccc(F)c1)NCCNCc1ccco1`, the Percent Effect turned out to be 0.577%.
For the compound `COCC1c2c(cnn2CC2CCOCC2)CCN1Cc1ccoc1` (stereo not given), the Percent Effect was found to be 0.211%.
Regarding `CCN1CCC(CNCc2cc(OC)ccc2OC)C1` (stereo not given), the Percent Effect is -3.93%.
Take `Cc1ncnc(NCc2cc3n(n2)CCCN(S(C)(=O)=O)C3)c1C`: the Percent Effect is 0.518%.
`COc1cccn(CC(=O)N(C)CCOc2cc(C)cc(C)c2)c1=O`: the Percent Effect amounted to 38.9%.
Still for that read-out and setting: under `Nc1cc(N2CCCC2c2cnccn2)ncn1` (stereo not given) stands 6.36%; under `O=C(c1cccc2c1OCO2)N1CCCC1Cn1cccn1` (stereo not given), 3.69%.
Take `Cc1cnccc1N1CCCN(C(=O)CCCc2cn[nH]c2)CC1`: the Percent Effect was -0.632%.
Turning to `Cc1ccc(CN2CCc3ncc(CNS(C)(=O)=O)n3CC2)o1`, the Percent Effect came to 1%.
In the case of `Cc1ccc(NC(C)C(=O)NCc2cccs2)cc1C` (stereo not given), the Percent Effect is 3.13%.
On to `N#Cc1cccnc1NCCNC(=O)N1CCCSCC1`, for which the Percent Effect turned out to be 0.546%.
For `CC(CNC(=O)Nc1ccc(N(C)C)nc1)Cn1cccn1` (stereo not given), the Percent Effect amounted to 5.91%.
Same read-out and setting: under `Cc1n[nH]c(C2CN(C(=O)c3ccnc(C4CC4)n3)CCO2)n1` (stereo not given) stands 1.3%; under `COc1c(C2CCCN2C(=O)c2ccnc(N(C)C)c2)c(C)nn1C` (stereo not given), 2.59%.
With `O=C(NCCNc1ncccn1)C1CCN(C(=O)C2CC2)CC1`, the Percent Effect was found to be 1.89%.
Regarding `CN(C)CCO[C@@H]1CC[C@H]2[C@H]1OCCN2C(=O)COc1ccccc1`, the Percent Effect came out at 1.51%.
Same read-out and setting: under `Cc1ccn(CCC(=O)N2CCOC(c3nc(-c4cccs4)no3)C2)n1` (stereo not given) stands -0.897%; under `Cc1ccc(CN(Cc2cccnc2)C2CC(C)(C)NC(C)(C)C2)s1`, 3.32%.
For the compound `Cn1cc(CN2CCN(Cc3nccn3C)CC2)cn1`, the Percent Effect was -2.81%.
With `COc1ccc(Cl)cc1NCC(=O)NCCc1ccccn1`, the Percent Effect was -0.954%.
For `CC(O)CN1CCC(CNCc2ccccc2OC(F)(F)F)CC1` (stereo not given), the Percent Effect was -1.43%.
In the case of `CC(C)CN1Cc2c(C(=O)N(C)C)ncn2-c2ccccc2S1(=O)=O`, the Percent Effect was -2.86%.
On to `O=C(c1cscn1)N1C[C@@H]2C[C@@H](c3nnc(C4CC4)o3)O[C@@H]2C1`, for which the Percent Effect was found to be 1.21%.
With `CS(=O)(=O)N[C@@H]1CCO[C@]2(CCN(C(=O)c3cnccn3)C2)C1`, the Percent Effect turned out to be 4.35%.
With `CCOc1ncccc1NC(=O)c1cc2c(s1)CCC2`, the Percent Effect was -3.51%.
Same read-out and setting: under `Cc1cnnn1Cc1ncn2c1CN(Cc1cccs1)CCC2` stands -1.27%.

In the next experiment the target is Shiga toxin 2 (Escherichia coli O157:H7) (UniProt P09385+P09386). Nature of the experiment: E. coli 0.157:H7 Shiga Toxin SOP - stx2 screening assay. Set-up: scale not given: direction of the effect not stated beside the values. The experiment is classed as functional. The note with it: 30 µM.
Regarding `Cc1ccc(-c2nc(CN3CCC(C(=O)N(C)C)CC3)cs2)o1`, the Percent Effect was -24.2%.
On the same count and under the same terms, under `COc1ccc(C(=O)NCC(c2cccn2C)N2CCCC2)c(OC)c1` (stereo not given) stands -22.3%.
Regarding `CCCn1[nH]cc/c1=N\C(=O)CN1CCc2c(nc(C(C)C)n2C)C1`, the Percent Effect was 1.47%.
Same read-out and setting: under `CC(=O)NCCc1cc(N2CCN(C(C)=O)CC2)nc(C2CC2)n1` stands -16%.
Regarding `Cc1ccc(C)c(C(=O)CN2C(=O)c3ccccc3CS2(=O)=O)c1`, the Percent Effect is -18.8%.
Regarding `CC1(C(=O)N2CCOCC2)CN(Cc2ccccc2F)CCO1` (stereo not given), the Percent Effect worked out at 1.31%.
`O=C(Cc1ccccn1)N1CCc2nc(-c3cnccn3)nc(O)c2C1`: the Percent Effect was 4.64%.
Consider `OCCn1nccc1C1CCN(CCCOc2ccc(F)cc2)CC1`, for which the Percent Effect turned out to be 4.26%.
As to `CCn1nnc2c1C(COC)CN(Cc1cccs1)C2` (stereo not given), the Percent Effect is 5.25%.
`Cc1noc(C)c1C(=O)NCC(c1ccc(F)cc1)N(C)C` (stereo not given): the Percent Effect worked out at 16%.
On to `CC(Cn1cccn1)NC(=O)Nc1ccc(F)cc1` (stereo not given), for which the Percent Effect is -31.3%.
Same read-out and setting: under `Cc1n[nH]cc1CNc1ccc2c(c1)CN(C(=O)OC(C)(C)C)CC2` stands -13.2%; under `COc1ccc(Oc2cncc(C3CCCN3C(C)=O)n2)cc1` (stereo not given), -6.98%.
Regarding `CCOc1ccc(CC(CNC(=O)c2occc2C)C(N)=O)cc1` (stereo not given), the Percent Effect was determined as 23.6%.
As to `O=C(Cc1cccc(F)c1)NCCNCc1ccco1`, the Percent Effect came to 3.74%.
Take `COCC1c2c(cnn2CC2CCOCC2)CCN1Cc1ccoc1` (stereo not given): the Percent Effect was -9.29%.
For `CCN1CCC(CNCc2cc(OC)ccc2OC)C1` (stereo not given), the Percent Effect is -21.3%.
In the case of `Cc1ncnc(NCc2cc3n(n2)CCCN(S(C)(=O)=O)C3)c1C`, the Percent Effect worked out at 12.4%.
Regarding `COc1cccn(CC(=O)N(C)CCOc2cc(C)cc(C)c2)c1=O`, the Percent Effect is -20.3%.
As to `Nc1cc(N2CCCC2c2cnccn2)ncn1` (stereo not given), the Percent Effect was found to be 0.702%.
Turning to `O=C(c1cccc2c1OCO2)N1CCCC1Cn1cccn1` (stereo not given), the Percent Effect turned out to be 29.5%.
As to `Cc1cnccc1N1CCCN(C(=O)CCCc2cn[nH]c2)CC1`, the Percent Effect was -13.3%.
`Cc1ccc(CN2CCc3ncc(CNS(C)(=O)=O)n3CC2)o1`: the Percent Effect is -24.4%.
As for `Cc1ccc(NC(C)C(=O)NCc2cccs2)cc1C` (stereo not given), the Percent Effect was -30.8%.
In the case of `N#Cc1cccnc1NCCNC(=O)N1CCCSCC1`, the Percent Effect worked out at 12.8%.
On the same count and under the same terms, under `CC(CNC(=O)Nc1ccc(N(C)C)nc1)Cn1cccn1` (stereo not given) stands -40.9%; under `Cc1n[nH]c(C2CN(C(=O)c3ccnc(C4CC4)n3)CCO2)n1` (stereo not given), 28.6%; under `COc1c(C2CCCN2C(=O)c2ccnc(N(C)C)c2)c(C)nn1C` (stereo not given), 25.8%.
Consider `O=C(NCCNc1ncccn1)C1CCN(C(=O)C2CC2)CC1`, for which the Percent Effect was found to be 14.1%.
For the compound `CN(C)CCO[C@@H]1CC[C@H]2[C@H]1OCCN2C(=O)COc1ccccc1`, the Percent Effect was -12.1%.
As for `Cc1ccn(CCC(=O)N2CCOC(c3nc(-c4cccs4)no3)C2)n1` (stereo not given), the Percent Effect is 37.2%.
Regarding `Cc1ccc(CN(Cc2cccnc2)C2CC(C)(C)NC(C)(C)C2)s1`, the Percent Effect amounted to 13.4%.
Turning to `Cn1cc(CN2CCN(Cc3nccn3C)CC2)cn1`, the Percent Effect is -37.2%.
On to `COc1ccc(Cl)cc1NCC(=O)NCCc1ccccn1`, for which the Percent Effect is 25.8%.
Turning to `CC(O)CN1CCC(CNCc2ccccc2OC(F)(F)F)CC1` (stereo not given), the Percent Effect was determined as 5.19%.
Turning to `CC(C)CN1Cc2c(C(=O)N(C)C)ncn2-c2ccccc2S1(=O)=O`, the Percent Effect turned out to be 4.89%.
For the compound `O=C(c1cscn1)N1C[C@@H]2C[C@@H](c3nnc(C4CC4)o3)O[C@@H]2C1`, the Percent Effect is -37.8%.
With `CS(=O)(=O)N[C@@H]1CCO[C@]2(CCN(C(=O)c3cnccn3)C2)C1`, the Percent Effect was found to be 3.82%.
In the case of `CCOc1ncccc1NC(=O)c1cc2c(s1)CCC2`, the Percent Effect came to 1.91%.
Take `Cc1cnnn1Cc1ncn2c1CN(Cc1cccs1)CCC2`: the Percent Effect was -3.58%.
